Assay results published in PubChem BioAssay (Tox21).
Records with an inconclusive call do not appear. Where a call stands in place of a potency, no number is given. Values without a mark were called inactive. Calls of active or inactive are those of the source. Calls come from the whole dose curve; as a rule, active = well fitted inhibition curve with a large enough effect in the signal ratio in the repeat runs (not every such curve was filed as active); inconclusive = weak or mixed curves; inactive = flat fitted curve, though single readings scatter; the % refers to the signal ratio.

target: Progesterone receptor (Homo sapiens) (UniProt P06401); assay: qHTS assay to identify small molecule antagonists of the progesterone receptor (PR) signaling pathway (AID 1346795); settings: PR-UAS-bla HEK293T, beta-lactamase FRET ratio, 16 h; series mostly up to 92.4 µM
From the text: National Center for Advancing Translational Sciences [NCATS]
NIH Chemical Genomics Center [NCGC]
U.S. Environmental Protection Agency [EPA]
National Institutes of Environmental Health Sciences [NIEHS]
National Toxicology Program [NTP]
U.S. Food and Drug Administration [FDA]
Progesterone receptor (PR), a nuclear hormone receptor, plays an important role in development, metabolic homeostasis and reproduction. […] Endocrine disrupting chemicals (EDCs) and their interactions with steroid hormone receptors like PR causes disruption of normal endocrine function. To identify the compounds that inhibit PR signaling, a PR-UAS-bla GripTite cell line i.e. PR-UAS-bla HEK293T (Invitrogen, Carlsbad, CA, USA) containing a beta-lactamase reporter gene under the control of an Upstream Activator Sequence (UAS) was used to screen Tox21 10K compound library.
Tox21 Assay Protocol Summary:
PR-UAS-bla HEK293T cells were dispensed at 3,000 cells/4 uL of assay medium containing 2% charcoal stripped FBS per well into black wall/clear-bottom 1536-well plates using a Multidrop Combi (ThermoFisher Scientific, Waltham, MA) dispenser. After the assay plates were incubated at a 37C and 5% CO2 for 6 hr, 23 nL of compounds dissolved in DMSO, positive controls or DMSO only was transferred to the assay plate by a Pintool station (Kalypsys, San Diego, CA), followed by addition of 1 uL (1nM as final concentration) of Promegestone (R5020) in assay medium using a BioRAPTR FRD (Flying Reagent Dispenser, Aurora Discovery, San Diego, CA). The plates were incubated at 37C and 5% CO2 for 16 hr. Then 1 uL of LiveBLAzer B/G FRET substrate was added using a FRD. After the plates were incubated at room temperature for 2 hours, fluorescence intensity was measured by an Envision plate reader (PerkinElmer, Shelton, CT).
Potency is the fitted concentration of half-maximal effect.

Sequence of Progesterone receptor (Homo sapiens) (P06401 whole entry, looked up): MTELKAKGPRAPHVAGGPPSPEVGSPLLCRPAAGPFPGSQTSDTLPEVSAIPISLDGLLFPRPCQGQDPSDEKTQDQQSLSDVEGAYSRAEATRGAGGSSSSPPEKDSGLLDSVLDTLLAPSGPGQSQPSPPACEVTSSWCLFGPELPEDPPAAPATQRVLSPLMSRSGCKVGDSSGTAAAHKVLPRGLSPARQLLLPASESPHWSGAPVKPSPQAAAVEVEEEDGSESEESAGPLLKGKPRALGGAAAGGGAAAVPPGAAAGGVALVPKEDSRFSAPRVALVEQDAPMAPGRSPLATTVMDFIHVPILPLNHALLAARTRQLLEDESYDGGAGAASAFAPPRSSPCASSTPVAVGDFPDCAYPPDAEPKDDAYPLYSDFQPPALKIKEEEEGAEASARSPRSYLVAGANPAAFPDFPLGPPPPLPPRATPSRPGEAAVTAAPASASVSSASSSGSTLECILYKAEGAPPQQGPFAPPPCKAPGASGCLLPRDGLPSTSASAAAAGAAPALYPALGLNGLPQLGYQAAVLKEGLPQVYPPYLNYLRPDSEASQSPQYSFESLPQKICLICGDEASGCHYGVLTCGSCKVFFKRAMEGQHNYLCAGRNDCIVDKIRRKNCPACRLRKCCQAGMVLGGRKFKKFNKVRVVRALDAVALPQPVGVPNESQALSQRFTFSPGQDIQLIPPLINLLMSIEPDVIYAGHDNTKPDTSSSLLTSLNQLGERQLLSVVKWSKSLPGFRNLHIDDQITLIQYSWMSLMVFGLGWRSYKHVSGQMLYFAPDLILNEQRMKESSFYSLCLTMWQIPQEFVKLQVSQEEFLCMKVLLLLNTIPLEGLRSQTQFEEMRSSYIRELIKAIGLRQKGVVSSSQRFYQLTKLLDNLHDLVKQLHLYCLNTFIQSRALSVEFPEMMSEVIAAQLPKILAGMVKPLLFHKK

Compound | Potency | activity change, negative = inhibition
O=C(O)c1cc(Cl)cc([N+](=O)[O-])c1Cl | inactive | 
CCCCCCCCCC(C)=O | inactive | 
CCn1ccc(NS(=O)(=O)c2ccc(N)cc2)nc1=O | inactive | 
CC(=O)Nc1cccc(C)c1 | inactive | 
CCCCCCCCSCC | inactive | 
CC(COC(C)(C)C)OCCCO (stereo not given) | inactive | 
Oc1ccccc1-c1nnco1 | inactive | 
C[C@H](N)[C@H](O)c1cccc(O)c1 | inactive | 
CCCCCCCCC1CCC(=O)O1 (stereo not given) | inactive | 
Oc1cn2c(n1)Nc1ccc(Cl)c(Cl)c1C2 |  | 2.35% [at 18.9 µM]
Cc1ccc(S(=O)(=O)O)c(C)c1 | inactive | 
O=C1CCCC(=O)O1 | inactive | 
N[C@@H](CCC(=O)N[C@@H](CS)C(=O)NCC(=O)O)C(=O)O |  | 1.1% [at 18.9 µM]
Cc1cc(C(C)(C)C)c(O)c(C)c1CC1=NCCN1 | inactive | 
CCC(C=O)CC | inactive | 
COC(=O)CCCCCCCC(=O)OC | inactive | 
OCCN(CCO)c1cccc(Cl)c1 | inactive | 
CC(C)N(c1ccccc1)C(C)C | inactive | 
O=C(O)Cc1cn(-c2ccccc2)nc1-c1ccc(Cl)cc1 | inactive | 
Cc1nc2n(c(=O)c1CCN1CCC(c3noc4cc(F)ccc34)CC1)CCC[C@H]2O |  | 1.27% [at 18.9 µM]

Compound | Potency | activity change, negative = inhibition
C[Si](C)=O |  | 12.9% [at 8.39 µM]
CCc1ccc(C=O)cc1 | inactive | 
CC(=O)OC(C)OC(=O)C(C)c1ccc(-c2ccccc2)c(F)c1 (stereo not given) | inactive | 
O=C1c2ccccc2C(=O)C1c1ccccc1 | inactive | 
CN1CCN(CC(=O)N2c3ccccc3C(=O)Nc3cccnc32)CC1 |  | 9.85% [at 8.39 µM]
CCCCC(CC)COCCO (stereo not given) | inactive | 
O=C(NCCc1c[nH]c2ccccc12)c1cccnc1 | inactive | 
O=C1CC(c2ccc(Cl)cc2)CC(=O)N1 | inactive | 
C[Si](C)(C)C | inactive | 
COC(=O)[C@@H]1[C@H]2C[C@H]3c4[nH]c5ccccc5c4CCN3C[C@@H]2CC[C@@H]1O | inactive | 
C[C@@H](O)[C@H]1C(=O)N2C(C(=O)O)=C(SCCN=CN)C[C@H]12 | inactive | 
c1ccc2nccnc2c1 | inactive | 
CC1=CCC(C(C)C)=CC1 | inactive | 
CCCN1C[C@H](CSC)C[C@@H]2c3cccc4[nH]cc(c34)C[C@H]21 | inactive | 
CC(=O)c1ccc2c(c1)Cc1ccccc1-2 | 12.2 µM (active) | 
CC(C)(C)c1nnc(NS(=O)(=O)c2ccc(N)cc2)s1 | inactive | 
CO[C@@H]1[C@@H](OC(N)=O)[C@@H](O)[C@H](Oc2ccc3c(O)c(NC(=O)c4ccc(O)c(CC=C(C)C)c4)c(=O)oc3c2C)OC1(C)C | inactive | 
O=C(CCN1CCN(CCO)CC1)N1c2ccccc2Sc2ccc(C(F)(F)F)cc21 | inactive | 
CCCCCCOc1ccccc1C(N)=O | 7.5 µM (active) | 
CC(C)OC(=O)CCCCC(=O)OC(C)C | inactive | 
